# Screening results: PubChem, National Center for Advancing Translational Sciences (NCATS)
# The full list was thinned out, with hits kept by preference.
# Methyltransferases: Primary Screen for Target Class Profiling of Small Molecule Inhibitors of Methyltransferases | AID 1745853, 2022 | calls only at 40 µM | actives 3.9% (n = 25,000) | purified enzyme, MTase-Glo SAH luminescence; hits give low values; call rule not given here
#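 Each enzyme was reacted with SAM and its substrate, with compounds tested once at 40 uM; SAH formed was read by MTase-Glo luminescence.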
# Numbers without * were called inactive; i = inactive; + = active, no number. On the % scale 0 is the no-effect control and ±100 the full control effect.
SMILES,Methyltransferases
CN(CCN1CCCCCC1)C(=O)c1cc(COc2ccccc2)[nH]n1,i
CC1CCC(NC(=O)C2(C)Cn3c(ccc3-c3ccccc3)C(=O)N2CCCc2ccccc2)CC1 (stereo not drawn),i
CCN(CC)C(=O)c1ccc(Nc2nc(OCC3CCCCC3)c3[nH]cnc3n2)cc1,+
COc1cccc(N2C(=O)NC(=NC3CCCCC3)C23CCN(CC2CC2)C3)c1 (stereo not drawn),i
CC(=O)NCCCCn1c2c(c3ccccc31)C(=O)NCC2,+
O=c1cc(-c2ccccc2)oc2c(O)c(O)ccc12,i
Cc1cccc(N2C(=O)c3cc(C(C)(C)C)nn3CC2(C)C(=O)NCc2ccccc2)c1C (stereo not drawn),i
CC(C)CCNC(=O)C1(C)Cn2nc(C(=O)NCCN3CCCCC3)cc2C(=O)N1C (stereo not drawn),i
CCCCN1C(=O)c2cc(C(=O)NCc3ccccc3C)nn2CC1(C)C(=O)NC1CCCC1 (stereo not drawn),i
COC(=O)c1cc2n(n1)CC(C)(C(=O)NC1CCCC1)N(c1cccc(Cl)c1C)C2=O (stereo not drawn),i
CCOC(=O)c1cc2n(n1)CC(C)(C(=O)NC1CCCCCC1)N(c1ccc(F)cc1F)C2=O (stereo not drawn),i
NCC(=O)N1CCC2(CC1)C(=O)NCN2C(=O)c1ccc(Cl)cc1,i
O=C(NC1CCCN(C2CCCCCC2)C1)c1ccccc1C(F)(F)F (stereo not drawn),i
COc1ccc(CN2C(=O)c3cc4occc4n3CC2(C)C(=O)NC2CCCCCC2)cc1 (stereo not drawn),i
C[C@@H](Oc1cc(-n2cnc3ccc(OC4CCN(C)CC4)cc32)sc1C(N)=O)c1ccccc1Cl,+
Cc1ccc(Cl)cc1N1C(=O)c2cc3sccc3n2CC1(C)C(=O)NC1CCCC(C)C1C (stereo not drawn),i
C=C1CC[C@@H]2[C@](C)(CC[C@H](O)[C@@]2(C)CCC=C(C)C)[C@@H]1Cc1c[nH]c2ccccc12,i
CCOc1ccc(NC(=O)c2ncn3c2C(=O)N(C2CC2)C(C)(C(=O)NCc2ccc(F)cc2)C3)cc1 (stereo not drawn),i
Cc1ccccc1CN1C(=O)c2nc3ccccc3n2CC1(C)C(=O)NC1CCCCCC1 (stereo not drawn),i
CC1=C(C(=O)OC2CCCCC2)C(c2ccc([N+](=O)[O-])cc2)C2=C(CC(C)(C)CC2=O)N1 (stereo not drawn),+
Clc1ccc(N2CCN(Cc3c[nH]c4ncccc34)CC2)cc1,i
Cn1c(=O)c2ccc(C(=O)NC3CCCC3)cc2n2c(=O)n(CC(=O)NCc3ccc(Cl)cc3)nc12,i
N=C(N)SCCc1cnc[nH]1,i
O=C1CCCN1CCCNc1nc2c(-c3cccc(F)c3)nnn2c2ccc(Cl)cc12,i
CN(C)c1ccc(/C=C2\C(=O)Nc3ccccc32)cc1,+
SMILES,Methyltransferases
CCc1cccc(NC(=O)Cn2nc3n(C(C)C)c(=O)c4ccc(C(=O)NC(C)C)cc4n3c2=O)c1,i
COc1nccnc1NC1CCN(C(=O)NC2CCCC2)CC1,i
O=C(CCc1nnc2n(Cc3ccc(Cl)cc3)c(=O)c3ccccc3n12)NCCCN1CCOCC1,i
CN1C(=O)c2cc(C(=O)NCc3ccccc3)nn2CC1(C)C(=O)NC1CCCCCC1 (stereo not drawn),i
COC(=O)C[C@@H]1C(C(=O)O)=CO[C@@H](O[C@@H]2O[C@H](CO)[C@@H](O)[C@H](O)[C@H]2O)/C1=C\COC(=O)/C=C\c1ccccc1,i
CC(=O)Nc1c2n(c3ccccc13)CC(C)(C(=O)NC1CCCC1)N(CCC(C)C)C2=O (stereo not drawn),i
NC(=O)COc1cccc(CN2CCN(c3ccc(F)cc3F)CC2)c1,i
O=C(c1ccco1)N1CCCCC1c1nc(C2CC2)n[nH]1 (stereo not drawn),i
C=C(C(=O)O)[C@@H]1CC=C2CCC[C@H](C)[C@@]2(C)C1,i
O=C(Nc1ccc(OC(F)(F)F)cc1)c1sccc1NCc1ccnc2ccccc12,i
CCCn1ncc(CN2CCCC23CCN(c2ncccn2)CC3)c1C,i
O=C(c1c(F)ccc(NS(=O)(=O)N2CC[C@@H](F)C2)c1F)c1c[nH]c2ncc(-c3cnc(C4CC4)nc3)cc12,i
CC(C)C(C)C(O)C1CC23CC(=O)C4(O)C(=C2CCC3C1C)C=CC1(O)CC(O)CCC14C (stereo not drawn),i
COc1cc(/C=C(\C#N)C(=O)c2ccc(O)c(O)c2)cc(I)c1O,+
CCN1C(=O)c2cc(C(=O)NCCc3ccc(OC)c(OC)c3)nn2CC1(C)C(=O)NC1CCCC1 (stereo not drawn),i
COc1cc2ncnc(Nc3cccc(I)c3)c2cc1OC,+
COc1ccc(S(=O)(=O)c2nnn3c2nc(Nc2cccc(C)c2)c2ccccc23)cc1,i
